Data published in the supplement of paper PMC11417369.
In all, about 25,000 sequences were measured (“ln(normalized median fluorescence intensity)”: median about 9.3, highest 2% from about 10 on). The sample holds the highest values, similar sequences and a random draw of the others, so the mix is not that of the screen.

System: PF3D7_0420300 AP2 domain 1 (GST-tagged)
Experiment: gcPBM binding intensity (ln(normalized median fluorescence intensity)); higher = stronger DNA binding
Procedure, shortened: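 Binding intensity values are the highest Masliner-normalised natural-log median intensity among replicate spots of either probe orientation. The binding step lasted 1 h in 1× PBS with 1% milk, 0.2 mg/ml BSA, 0.5% salmon testes DNA and 0.03% Triton X-100, using GST-tagged P. falciparum DNA-binding domains expressed in E. coli on an Agilent 4 × 180k array of primer-extended double-stranded 36-bp intergenic genomic probes plus negative controls. Alexa488 anti-GST antibody and a 488 nm scan detected bound protein.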

Sequence | gcPBM binding intensity (ln)
CACGCACGCAGACACACACACACACGCACATATATA [CACACA_site6303] | 10.3
AAATAATTCATATGTTGTACAGTAATTAAATTTTCT [XGTACX_site6343] | 9.08
AATTTTTATACGGATACACACAAAAAAAAATAAAAA [CACACA_site897] | 9.53
CGCGCACCCAGACACACACACACACCCATATATATA [CACACA_site2203] | 10.2
ATAATAAAAAAAAATGCACACATATATATATATATA [CACACA_site8766] | 9.21
TTTAAATACAGACATACACACATACACGCACATATA [CACACA_site6400] | 9.85
GTAACATACACATATACACACACACCGATATACATA [CACACA_site8278] | 10.2
TAAAAATAGTATACAACACACGAGGGAAAATAAAGT [CACACA_site3837] | 10.2
TATATACCTATATACACACACATATATTATAGATAT [CACACA_site6266] | 9.82
CACAAACAAAAACACACACACACACCCACAAAAATG [CACACA_site2429] | 10.1
TGATTCATTGATAAGGGTACATTTATAATTATGATA [XGTACX_site6319] | 9.02
CGCATACACCAACACACACACACATATATATATATA [CACACA_site635] | 10.2
ACCAAAAAAAAAAAAAAAAAAATATACATATATATA [GTGCAC_negctrl_site582] | 9.05
CTAAAATACAGACACACACACACATATATATATATA [CACACA_site4150] | 9.93
AAAAATTTGGCATACACACACACACCCACACCCACA [CACACA_site587] | 10.2
TACGCTCCCAGACACACACACACACCGATATAATAT [CACACA_site8098] | 10.3
TAAAGGCAAACAAACACACACACATATATACCTATA [CACACA_site7078] | 9.91
CGCGCCCAGAAACACACACACACACCGATATATATA [CACACA_site5250] | 10.3
TATACATATATATACACACACACATATATATATATA [CACACA_site1299] | 9.95
TATACGTATACCTATACACACATATATATATATATA [CACACA_site1273] | 9.49
AAGGCAAACAAACACACACACATATATACATATATA [CACACA_site2122] | 9.98
AAAAAATAATTGAAGTGTACGTACAATGATTTTACT [XGTACX_site7663] | 9.35
CACAGATAAATTAACACACACACACCCATATATATA [CACACA_site3960] | 10.1

Sequence | gcPBM binding intensity (ln)
ATATATATAAAACACACACACACATGGTTTAAAACT [CACACA_site4219] | 10.2
AAAAAGGATAAACACACACACACACCGATATATATA [CACACA_site8206] | 10.2
ATAATATAAACATACACACACACATATATATATATA [CACACA_site5591] | 10
TATATTATGACCACCACACACCTATACACATAACAT [CACACA_site7199] | 9.62
CATAAATACAGATATACACACATATATATATATATA [CACACA_site4528] | 9.45
ATAAATATCATATATATACACACGTAATACATAATA [CACACA_site4001] | 9.56
TATATAAATAGACACACACACATATAAATATAAATA [CACACA_site6503] | 10.1
CATACATACAGACACACACACATATATATATATATA [CACACA_site2920] | 9.91
TATGTACACCCATATACACACCTCTATAATATATAT [CACACA_site4563] | 9.67
TACAATATTTTGAGACGTACATATATACATTTACAT [XGTACX_site5880] | 9.24
CACAGACACGGACACACACACATATATATATATATA [CACACA_site5248] | 9.86
ATATAAAATAGACACGCACACAAAAAAAAAAAAAAA [CACACA_site3522] | 9.5
TGTATCCATATTTGTTCACACACACCCATATTTATA [CACACA_site9190] | 10
AGCTATAATAAATATACACACATATATAAATATGTA [CACACA_site6583] | 9.37
AATATATAAGTGTTGTGTACTAAAGTATTTTCCTAT [XGTACX_site1622] | 9.5
TCATTTCACGGACACACACACACAATATATTTCCTT [CACACA_site6023] | 10.2
TTAAACCGTGGGAGCACACACACACCCAGACACATA [CACACA_site4337] | 9.86
AATAATATATTTAGGGGTACATAATAATATATTTTA [XGTACX_site8366] | 9.27
TTTTGTCTTATATGTTGTACAACGTAAACAAAAAAA [XGTACX_site4412] | 8.84
CATACATACAAACACACACACATATATATATATATA [CACACA_site43] | 9.86
ATTTTTATTTTATATACACACAATAATAATATAATA [CACACA_site4015] | 9.39
TGTTGATTTATCCTGTGTACGGATATATATCTTTCA [XGTACX_site7826] | 9.27
AAAAATATGAAGACACAATATAGAAATAAAAATATA [XGTACX_negctrl_site244] | 9.44

Sequence | gcPBM binding intensity (ln)
AAAAAAAAAAAAAACACACACACAAGAGTATATAAA [CACACA_site6580] | 9.99
AACACAAATAAGTATTTGGATTATATTACATTTATA [CACACA_negctrl_site465] | 9.18
GTAATACACAGACACACACACATACACATATTTATA [CACACA_site7313] | 10
CATACTCACCAACACACACACACACCCATATAGAAT [CACACA_site592] | 10.2
AAAAATTTGGCATACACACACACACCGACACAGACA [CACACA_site4489] | 10.1
AGGATACACGGACACACACACATATATATATATATA [CACACA_site4654] | 9.9
ATAATATATATTAATACACACACACCGATATATATA [CACACA_site9261] | 10.1
TATATATATAAATACACACACACCCTAAAAATATAT [CACACA_site4970] | 10.1
ATAAAAATAAAATGGACACACATATATACATATTTG [CACACA_site3277] | 9.68
ACCCATATAATATATACACACATATATATATATATA [CACACA_site4731] | 9.52
AAAAAAAAAAGACACACACACAAAAAAAGATATATA [CACACA_site6645] | 10.2
AGATACTTTCCTCAAACACACAAAACTATACAACAA [CACACA_site1474] | 9.45
TTTCATTTCACAGACACACACACACCCTATATTTCC [CACACA_site3906] | 10.2
ATTCTAATTAGTAAAGTGCAGATAAAATGATGCCCT [GTGCAC_site9578] | 9.08
TCTTTTTAGATATATACACACCGTGTCTACCTATAC [CACACA_site7551] | 9.41
AAAAAAAAAAAACACACACACACAAATATATAAAAA [CACACA_site1171] | 10.1
TTGTTTCTCTTTAAAAGTACAAAAATGGTTACATAT [XGTACX_site3109] | 8.95
TGGGAGCACAGACACACACACACACCGATATATATA [CACACA_site8001] | 10.2
TAAAAAGGAAGACACACACACACATATATAAATATA [CACACA_site7657] | 10.2
ATTTATTCATTTGGGTGTACTATTTAAAAAAAACAA [XGTACX_site498] | 9.18
AAAAAAAAAAAAGAAACACACACATATATATATATA [CACACA_site8525] | 9.69
ATAAAATATTTTTGAACATGCAGGTAAAAAATAAAA [TGCATGCA_site1019] | 9.27
TATATCTCATAGTATACACACACACCCACCCACATA [CACACA_site8513] | 10.3

Sequence | gcPBM binding intensity (ln)
TGCAAGGAACAACACACACACACATAAATGTATATA [CACACA_site8149] | 10.2
TGGCATATATATAAATGTACTTTCTTTCTATCTGTT [XGTACX_site8483] | 9.34
AAAATTCATATATACACACACGCACATATATATATA [CACACA_site90] | 9.85
AGAGATATAAGAAAAGCACACACACCCAAAAAAAAA [CACACA_site8917] | 9.92
ATAATGTGTTAGGCGTGTACACAATTGTATGGTTTA [XGTACX_site2377] | 9.45
CTAGCAAATACATACACACACACACCCATACATATA [CACACA_site3496] | 10.3
ATAAATAAAGGACACACACACACACTAATAAAAAAA [CACACA_site8840] | 10.3
ATACATATATTAGGATGTACGTTTATTTTAGTTATT [XGTACX_site7169] | 9.47
AAAAAACATACATACACACACATAAATATATATATT [CACACA_site2699] | 10.1
TATAAGAATAAAAAGGGTACATAAAATAATAATATA [XGTACX_site2355] | 9.55
GTATCAAAAGAATACACACACACATACAGATATATA [CACACA_site5975] | 10.1
AAATAGAAAAAATATACACACACTTATTAAATAAAA [CACACA_site3313] | 9.86
AAAAGAGAAATGGGCACACACACACCCATTATATAT [CACACA_site1530] | 9.88
TATACATACACATACACACATACACCCATACACATA [CACACA_site1746] | 9.93
AAAATTTTTAGTTATACACACAACATAGAAAATATT [CACACA_site328] | 9.47
ATAAAAATAAAAAGTGTGCACACAAAAATATATATA [GTGCAC_site9931] | 9.9
TGTCATGATACATACACACACATACCCATACCCATA [CACACA_site5211] | 9.88
TTATTATTAAGACACACACACAAAAAAAAAAAAAAA [CACACA_site6805] | 9.73
AAAAAGTGACTCCTTACACACTTTACATAATTTAGT [CACACA_site4606] | 9.46
TAAATGTAAAACGAAATGCACACTATGGAAAATATA [CACACA_site724] | 9.66
AAAAAAAAAAAACACACACACAAAAAAAAATATATA [CACACA_site1105] | 10.1
AATAAATATAAAAATGCACACACACTAATAAAAAAA [CACACA_site8201] | 10.2
